Experimental findings from PubChem BioAssay (EPA / NIEHS) are described below.

Read-out in assay [1]: Matrix Metallopeptidase 9 (MMP9), MMP9 (gene 4318)
Briefly: BSK_KF3CT_MMP9: BioMAP Diversity Plus: KF3CT Assay for Matrix Metallopeptidase 9 (MMP9) Biomarker Activity (AID 2283074).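 For AC50: MMP9 protein level quantified by ELISA in the co-culture.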 The following applies: primary human keratinocytes with fibroblasts; actives raise or lower the signal. In short, it runs like this:
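Keratinocyte plus foreskin fibroblast human primary skin co-culture was dosed with chemical and MMP-9 was quantified by ELISA 24 h later. Bidirectional curve fitting used DMSO as negative control and activity baseline.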

Read-out in assay [2]: urokinase plasminogen activator (uPA), PLAU (gene 5328)
As to the kind of experiment: BSK_KF3CT_uPA: BioMAP Diversity Plus: KF3CT Assay for urokinase plasminogen activator (uPA) Biomarker Activity (AID 2283075). The following applies: primary human keratinocytes with fibroblasts; actives raise or lower the signal. In short, it runs like this:
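Human keratinocyte plus foreskin fibroblast primary co-culture exposed to chemical for 24 h. uPA levels were quantified by ELISA, and activity was fitted bidirectionally against a DMSO negative-control baseline.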

Read-out in assay [3]: CD40, CD40 (gene 958)
As to the kind of experiment: BSK_LPS_CD40: BioMAP Diversity Plus: LPS Assay for CD40 Biomarker Activity (AID 2283076). The following applies: primary human HUVEC with PBMC; actives raise or lower the signal. The method in brief:
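Primary human umbilical vein endothelial cells co-cultured with peripheral blood mononuclear cells, LPS-stimulated, were dosed with chemical and read 24 h later. CD40 levels were measured by ELISA and fitted bidirectionally against DMSO as negative control and baseline.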

Read-out in assay [4]: E-selectin (Homo sapiens) (UniProt P16581)
Briefly: BSK_LPS_Eselectin: BioMAP Diversity Plus: LPS Assay for Eselectin Biomarker Activity (AID 2283077). The following applies: primary human HUVEC with PBMC; actives raise or lower the signal. The method in brief:
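Human umbilical vein endothelial cells co-cultured with peripheral blood mononuclear cells under LPS stimulation; E-selectin measured by ELISA 24 h after chemical dosing. Activity fitted bidirectionally against DMSO as negative control and baseline.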

Read-out in assay [5]: Interleukin-8 (IL8), CXCL8 (gene 3576)
Briefly: BSK_LPS_IL8: BioMAP Diversity Plus: LPS Assay for Interleukin-8 (IL8) Biomarker Activity (AID 2283078). Conditions: primary human HUVEC with PBMC; actives raise or lower the signal. In short, it runs like this: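 Human umbilical vein endothelial cells co-cultured with PBMC were stimulated with LPS; IL-8 levels were measured by ELISA 24 h after chemical dosing. Activity was fitted bidirectionally against DMSO as negative control and baseline.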

Assay [6] is described as follows: BSK_LPS_SRB: Viability Assessment in the BioMAP Diversity Plus: LPS Assay (AID 2283079).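 Note: total protein by sulforhodamine B absorbance as a cytotoxicity measure; measured one day after compound addition; fitted in both directions against DMSO so loss or gain of signal counts.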 The following applies: primary human HUVEC with PBMC. In short, it runs like this:
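Human umbilical vein endothelial cells co-cultured with PBMC (LPS system) were dosed for 24 h. Total protein was stained with 0.1% sulforhodamine B after 10% TCA fixation, read at 560 nm, and fitted bidirectionally against DMSO baseline.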

Read-out in assay [7]: Monocyte Chemoattractant Protein-1 (MCP1), CCL2 (gene 6347)
Briefly: BSK_LPS_MCP1: BioMAP Diversity Plus: LPS Assay for Monocyte Chemoattractant Protein-1 (MCP1) Biomarker Activity (AID 2283081).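 For AC50: secreted MCP-1 protein quantified by ELISA in culture supernatant.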 The following applies: primary human HUVEC with PBMC; actives raise or lower the signal. The method in brief: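 HUVEC plus PBMC co-culture (human primary cells, LPS system) exposed to test chemical for 24 h; MCP-1 measured by ELISA. Bidirectional curve fitting against DMSO baseline; parallel SRB total-protein staining flags overt cytotoxicity.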

Assay [8] is described as follows: BSK_LPS_PGE2: BioMAP Diversity Plus: LPS Assay for Prostaglandin E2 (PGE2) Biomarker Activity (AID 2283082). The following applies: primary human HUVEC with PBMC; actives raise or lower the signal. The method in brief:
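Endpoint derived from bidirectional curve fitting versus DMSO of ELISA-measured PGE2 in LPS-stimulated human primary vascular co-culture (HUVEC with PBMC) harvested at 24 h.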

Read-out in assay [9]: Macrophage colony-stimulating factor (MCSF), CSF1 (gene 1435)
Briefly: BSK_LPS_MCSF: BioMAP Diversity Plus: LPS Assay for Macrophage colony-stimulating factor (MCSF) Biomarker Activity (AID 2283083). The following applies: primary human HUVEC with PBMC; actives raise or lower the signal. In short, it runs like this: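 Human umbilical vein endothelial cells co-cultured with peripheral blood mononuclear cells were exposed to compound for 24 h. M-CSF levels were measured by ELISA, and bidirectional curve fitting used DMSO as the negative control and baseline.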

Read-out in assay [10]: Tissue Factor, F3 (gene 2152)
Briefly: BSK_LPS_TissueFactor: BioMAP Diversity Plus: LPS Assay for Tissue Factor Biomarker Activity (AID 2283084). The following applies: primary human HUVEC with PBMC; actives raise or lower the signal. In short, it runs like this: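 Human umbilical vein endothelial cells co-cultured with peripheral blood mononuclear cells were dosed and stimulated with LPS. Cell-surface CD142 was quantified by ELISA at 24 h. Activity was fitted bidirectionally against DMSO baseline.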

Read-out in assay [11]: Tumor necrosis factor (Homo sapiens) (UniProt P01375)
As to the kind of experiment: BSK_LPS_TNFa: BioMAP Diversity Plus: LPS Assay for Tumour Necrosis Factor alpha (TNFa) Biomarker Activity (AID 2283085). Conditions: primary human HUVEC with PBMC; actives raise or lower the signal. In short, it runs like this:
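Primary human vascular co-culture of HUVEC and PBMC; TNFa ELISA 24 h after treatment, analysed as increase or decrease relative to DMSO control.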

Read-out in assay [12]: Vascular cell adhesion molecule 1 (VCAM1), VCAM1 (gene 7412)
Briefly: BSK_LPS_VCAM1: BioMAP Diversity Plus: LPS Assay for Vascular cell adhesion molecule 1 (VCAM1) Biomarker Activity (AID 2283086). The following applies: primary human HUVEC with PBMC; actives raise or lower the signal. The method in brief: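 Primary human vascular co-culture (umbilical vein endothelium plus PBMC) stimulated with LPS received chemical; 24 h later VCAM-1 was read by ELISA. Overt cytotoxicity was assessed by sulforhodamine B staining of parallel cultures at the same time point.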

Read-out in assay [13]: CD38, CD38 (gene 952)
As to the kind of experiment: BSK_SAg_CD38: BioMAP Diversity Plus: SAg Assay for CD38 Biomarker Activity (AID 2283087). The following applies: primary human HUVEC with PBMC; actives raise or lower the signal. In short, it runs like this:
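Fluorescence ELISA of cell-surface CD38 served as the read-out, with either increase or decrease fitted against DMSO controls. Cells were a human umbilical vein endothelium plus PBMC co-culture under SEB/TSST-1 stimulation, measured 24 h after dosing.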

Read-out in assay [14]: CD40, CD40 (gene 958)
Briefly: BSK_SAg_CD40: BioMAP Diversity Plus: SAg Assay for CD40 Biomarker Activity (AID 2283088). The following applies: primary human HUVEC with PBMC; actives raise or lower the signal. In short, it runs like this:
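Human umbilical vein endothelial cells co-cultured with PBMC; CD40 levels measured by ELISA with fluorescence read-out 24 h after chemical dosing. Gain or loss of signal fitted bidirectionally against DMSO baseline.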

Read-out in assay [15]: CD69, CD69 (gene 969)
Briefly: BSK_SAg_CD69: BioMAP Diversity Plus: SAg Assay for CD69 Biomarker Activity (AID 2283089).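 For AC50: cell surface CD69 protein quantified by ELISA with fluorescence detection.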 Conditions: primary human HUVEC with PBMC; actives raise or lower the signal. In short, it runs like this: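 Endothelial/PBMC co-culture; chemical added; 24 h incubation; CD69 ELISA with fluorescence detection; bidirectional fit vs DMSO.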

Read-out in assay [16]: Monocyte Chemoattractant Protein-1 (MCP1), CCL2 (gene 6347)
As to the kind of experiment: BSK_SAg_MCP1: BioMAP Diversity Plus: SAg Assay for Monocyte Chemoattractant Protein-1 (MCP1) Biomarker Activity (AID 2283090). Conditions: primary human HUVEC with PBMC; actives raise or lower the signal. In short, it runs like this:
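MCP-1 levels in the endothelial–PBMC SAg co-culture were quantified by ELISA at 24 h post-dosing; both increases and decreases versus DMSO scored. Cytotoxicity monitored by SRB total protein in parallel cultures.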

Read-out in assay [17]: E-selectin (Homo sapiens) (UniProt P16581)
Briefly: BSK_SAg_Eselectin: BioMAP Diversity Plus: SAg Assay for Eselectin Biomarker Activity (AID 2283091). Conditions: primary human HUVEC with PBMC; actives raise or lower the signal. The method in brief: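 HUVEC co-cultured with PBMC, compound dosed then read at 24 h; E-selectin measured by ELISA. Activity fitted bidirectionally against DMSO as negative control and baseline.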

Read-out in assay [18]: Monokine induced gamma interferon (MIG), CXCL9 (gene 4283)
As to the kind of experiment: BSK_SAg_MIG: BioMAP Diversity Plus: SAg Assay for Monokine induced gamma interferon (MIG) Biomarker Activity (AID 2283092). The following applies: primary human HUVEC with PBMC; actives raise or lower the signal. In short, it runs like this: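 Measures CXCL9 protein by ELISA in a human vascular primary-cell co-culture (umbilical vein endothelium with PBMC) 24 h after chemical addition. Activity is scored up or down from the DMSO control.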

A short description of assay [19]: BSK_SAg_PBMCCytotoxicity: PBMC Cytotoxicity Assessment in the BioMAP Diversity Plus: SAg Assay (AID 2283093).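 For AC50: PBMC superantigen activated with SEB plus TSST-1 one hour after compound addition.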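 Note: PBMC viability measured as Alamar Blue reduction fluorescence at 546/580 nm; fitted both ways against DMSO so a hit may be loss or gain of signal.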 The following applies: primary human HUVEC with PBMC. The method in brief:
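Human umbilical vein endothelial cells co-cultured with PBMC; PBMC (75,000/well) pre-treated with compound 1 h, then activated with SEB and TSST-1 (20 ng/mL final each) for 90 h. Alamar Blue added 6 h, fluorescence 546/580 nm; bidirectional fit versus DMSO.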

Calls of active or inactive are those of the source. Rule for the calls: active = hit-call score of the fitted dose curve at least 0.9, where 1 is the maximum; inactive = score below 0.9.

Chain of Tumor necrosis factor (Homo sapiens) (P01375 whole entry, looked up): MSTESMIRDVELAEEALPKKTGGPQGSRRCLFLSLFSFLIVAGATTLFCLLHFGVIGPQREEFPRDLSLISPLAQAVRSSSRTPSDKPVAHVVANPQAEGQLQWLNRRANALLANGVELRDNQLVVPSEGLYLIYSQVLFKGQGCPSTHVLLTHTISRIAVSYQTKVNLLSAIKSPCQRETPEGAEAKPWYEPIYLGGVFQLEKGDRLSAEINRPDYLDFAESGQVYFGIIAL
Chain of E-selectin (Homo sapiens) (P16581 whole entry, looked up): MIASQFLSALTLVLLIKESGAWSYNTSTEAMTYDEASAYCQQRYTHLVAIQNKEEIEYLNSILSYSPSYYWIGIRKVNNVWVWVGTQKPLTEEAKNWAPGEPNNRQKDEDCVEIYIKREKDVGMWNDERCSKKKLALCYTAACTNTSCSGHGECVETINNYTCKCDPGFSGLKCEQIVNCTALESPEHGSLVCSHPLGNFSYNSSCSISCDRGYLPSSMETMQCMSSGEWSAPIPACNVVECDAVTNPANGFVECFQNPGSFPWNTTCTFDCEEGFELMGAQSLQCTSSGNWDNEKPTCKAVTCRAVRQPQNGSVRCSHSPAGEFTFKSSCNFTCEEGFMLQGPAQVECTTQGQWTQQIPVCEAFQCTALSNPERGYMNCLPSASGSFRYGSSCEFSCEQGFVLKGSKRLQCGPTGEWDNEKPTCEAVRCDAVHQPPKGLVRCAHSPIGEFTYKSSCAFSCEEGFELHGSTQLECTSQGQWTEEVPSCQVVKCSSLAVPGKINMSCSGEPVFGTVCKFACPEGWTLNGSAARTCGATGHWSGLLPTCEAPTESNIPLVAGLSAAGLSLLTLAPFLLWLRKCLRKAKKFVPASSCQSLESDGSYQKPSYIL

Consider `C=C(C)C(=O)[O][Sn]([CH2]CCC)([CH2]CCC)[CH2]CCC`, for which the AC50 is 148 nM (active) in assay [1]; 148 nM (active) in assay [2]; 148 nM (active) in [3]; 148 nM (active) in [4]; 380 nM (active) in [5]; 148 nM (active) in assay [6]. Also, the AC50 in assay [7] was 331 nM (active); in assay [9], 148 nM (active); in assay [10], 148 nM (active); in assay [11] it was 340 nM (active); in [12] it was 148 nM (active); in [13], 248 nM (active). In addition, the AC50 in assay [14] is 148 nM (active); in assay [15] it was 148 nM (active); in [16], 352 nM (active); in [17], 147 nM (active); in [18], 148 nM (active); in assay [19], 236 nM (active). Also, the outcome in assay [8] was inactive.

In the case of `CC12CC1(C)C(=O)N(c1cc(Cl)cc(Cl)c1)C2=O` (centres undefined), the result in [1], in [2], in assay [3], in [4], in [5] and in assay [6] was inactive. Further, the result in assay [7], in [8], in [9], in assay [10], in [11] and in assay [13] was inactive. Moreover, the result in [14], in assay [15], in assay [16], in assay [17], in [18] and in assay [19] was inactive.

Consider `O=c1[nH]c(=O)[nH]c(=O)[nH]1`, for which the outcome in [1], in assay [2], in [3], in [4], in [5] and in assay [6] was inactive. For the same compound, the outcome in [7], in [8], in assay [9], in [10], in assay [11] and in [12] was inactive. Further, the result in assay [13], in [14], in assay [15], in assay [16], in assay [17] and in [18] was inactive. Moreover, in [19], the result was inactive.

`ClC(Cl)=C(Cl)C(Cl)=C(Cl)Cl`: the AC50 in assay [1] was 28900 nM (active); in [3], 31400 nM (active); in assay [6], 3970 nM (active); in assay [9], 32100 nM (active); in assay [10] it was 33200 nM (active); in assay [11], 30900 nM (active). Further, in [19], the AC50 was 33100 nM (active). Further, the outcome in assay [2], in [4], in [5], in [7], in [8] and in assay [13] was inactive. Also, the result in assay [14], in assay [15], in assay [16], in [17] and in assay [18] was inactive.

As usually defined, the AC50 is the concentration giving half of the maximal activity seen.
